In PubChem BioAssay AID504706 (National Center for Advancing Translational Sciences (NCATS), 2011):
In all, about 320,000 compounds went through this assay and about 200 (0.062%) were called active. A call without a number means that no potency is given here. Inconclusive results (about 6%) are left out. Calls follow the shape of the dose curve; as a rule, active = well fitted activation curve with a large enough effect; inconclusive = small, poorly fitted or top-dose-only effect; inactive = no such curve, though single readings can be large or run the other way. Many of the other results were omitted from the sample, so actives are more common in it than they were.

Assay: qHTS assay for re-activators of p53 using a Luc reporter; also: nearly all actives have a fitted effect of over 45% in size
Details: H1299 p53-A138V BP100-luciferase reporter, luminescence, 24 h; series mostly up to 92.2 µM
Excerpt: The p53 tumor suppressor plays a key role in suppression of tumorigenesis and in human carcinogenesis. It is frequently found inactivated in human cancers, mainly by point mutation. These point mutations are found in a wide variety of human cancers and a majority of them affect the DNA binding domain of the protein. The point mutations either alter native p53 conformation or abolish DNA contact. Additionally, cancer cells with p53 mutations are more resistant to chemo-radiation therapies. In order to find activators to reactivate this important protein, a cell-based screen for p53-dependent luciferase-reporter expression was developed. A p53-null H1299 lung cancer cell line was stably co-transfected with a temperature sensitive p53 mutant, p53-A138V, and a p53-responsive BP100-luciferase reporter. This cell model has previously been characterized in a gene chip profiling experiment for p53 activation. By lowering the culture temperature from 37 deg C (mutant p53 conformation) to 32 deg C (w.t. p53 conformation), a 30-60 fold increase in activation of luciferase activity is observed. At assay temperate, 37 deg C, basal reporter expression is very low and after the addition of detection reagent, a luminescent read-out is carried out. NIH Chemical Genomics Center [NCGC] NIH Molecular Libraries Probe Production Centers Network [MLPCN] MLPCN Grant: DA031088-01A1 Assay Provider (PI): Yi Sung, University of Michigan at Ann Arbor
5ul of 1000 cells per well are dispensed in all wells except column 4, into white solid-bottom TC-treated Kalypsys plates. The cells are kept in Opti-MEM and supplemented with 10% FBS and dispensed using a Multidrop (Thermo). Then using the Kalypsys pin-tool, 23nl of compounds are pinned. The compounds are starting concentration at 10mM, with 1:5 dilution, 4 points, and the control compound nocodazole is pinned in column 1 at 25mM, 1:3 dilution, in duplicate, 25mM nocodazole is pinned in column 2. Please note, all concentrations are working concentrations. 5ul of 1pM purified luciferase enzyme is dispensed using the Kalypsys dispenser in column 4. Plates are incubated for 24 hrs at 37 deg C, 5% CO2, and 95% humidity. Then 4ul of the detection reagent Amplite (ABD Bioquest) is added using the Kalypsys dispenser. Plates are incubated for 10 min at ambient room temperature and are then read on the ViewLux (Perkin Elmer) using a clear filter for a luminescent read-out.
Potency is read from the fitted curve at half-maximal effect.

SMILES | Potency
COc1ccc(C/C(C)=N/NC(=O)c2cc(C)oc2C)cc1 | inactive
CCCCC[C@@H]1C=C(C(=O)O)[C@H](c2ccc(C#N)cc2)N1S(=O)(=O)c1ccc(C)cc1 | inactive
O=C(Nc1cccnc1Cl)c1cc(-c2ccccc2O)on1 | inactive
CC[C@]12c3[nH]c4cc(CCC(=O)N(C)C)ccc4c3CCN1C(=O)[C@@H](CC(=O)NCc1ccco1)C[C@@H]2C(=O)N1CCN(C(=O)c2ccco2)CC1 | inactive
O=C(CSc1nc(-c2ccccc2)cs1)Nc1cccc([N+](=O)[O-])c1 | 35.5 µM (active)
O=C1c2ccccc2[C@@H]2C[C@@H](O)[C@H](Nc3ccccc3Cl)CCN12 | inactive
CCOC(=O)C1CCN(C(=O)CN2C(=O)NC(C)(c3ccc4cc(OC)ccc4c3)C2=O)CC1 (centres undefined) | inactive
Cc1ccc(CNC(=O)Cn2cnc3c(NCc4ccccc4)ncnc32)o1 | inactive
O=C(Nc1ccc(N2CCOCC2)cc1)c1cccc(S(=O)(=O)N2CCOCC2)c1 | inactive
COc1ccc(C(C(O)C(=O)c2c[nH]c3ccccc23)N2CCN(c3ccccc3)CC2)cc1 (centres undefined) | inactive
CCN(CC(=O)NCc1ccc(F)cc1)S(=O)(=O)c1ccc(Cl)s1 | inactive
CC[C@]12c3[nH]c4cc(CCC(=O)N(C)C)ccc4c3CCN1C(=O)[C@@H](CC(=O)NCCCn1ccnc1)C[C@@H]2C(=O)N1CCN(C(=O)C2CC2)CC1 | inactive
COc1cc(OC)cc(C(=O)NC(C(=O)N2CCC2)C(C)C)c1 (centres undefined) | inactive
C=CC[C@@H](CC(=O)N[C@H](CO)Cc1ccccc1)C(=O)N[C@H](C)COC(=O)[C@@H](CC=C)Cc1ccc(F)cc1 | inactive
C#CCOCCOCCOCCNc1nc(N2CCN(C(=O)[C@H](CCC(=O)O)n3cc(CN)nn3)CC2)nc(N2CCN(C(=O)[C@H](CCC(=O)O)n3cc(CN)nn3)CC2)n1 | inactive
COc1ccc(-c2nc3cc(C)ccn3c2NC2CCCCC2)cc1SC1CCCCC1 | inactive
O=C(/C=C/c1ccc(Cl)c([N+](=O)[O-])c1)c1ccc(O)cc1 | inactive
O=C(C[C@H]1C[C@H](C(=O)N2CCOCC2)[C@@]2(CCC3CCCC3)c3[nH]c4ccc(Cl)cc4c3CCN2C1=O)NCc1ccco1 | inactive
CC(=O)Nc1ccc(/C=C/C(=O)c2ccccc2)cc1 | 15.8 µM (active)
C=CCC[C@H](Cc1ccc(F)cc1)C(=O)OC[C@@H](Cc1c[nH]c2ccccc12)NC(=O)[C@H](CC=C)CC(=O)N[C@H](CO)Cc1ccccc1 | inactive
COc1cc(NC(=O)c2[nH]cnc2C(N)=O)cc(C(=O)Nc2cccc(C(F)(F)F)c2)c1 | inactive

SMILES | Potency
C=CCC[C@H](Cc1ccc(F)cc1)C(=O)OC[C@@H](NC(=O)[C@@H](CC=C)CC(=O)N[C@H](CO)Cc1ccccc1)C(C)(C)C | inactive
COC(=O)[C@]1(C)N[C@H](CN(C)C(=O)c2ccc(C(C)(C)C)cc2)[C@@H]2C(=O)N(C)C(=O)[C@@H]21 | inactive
CCN(C(=O)COC(=O)CCC(=O)c1cccs1)C1CCCCC1 | inactive
C=CC[C@@H](Cc1ccc(F)cc1)C(=O)OC[C@H]1CCCN1C(=O)[C@H](CC=C)CC(=O)N(CCO)Cc1ccccc1 | inactive
CC(C)c1cc(C(=O)N/N=C/C(Br)=C/c2ccccc2)n[nH]1 | inactive
CC(=C/c1ccccc1)/C=N/NC(=O)c1cc(C)oc1C | 11.2 µM (active)
Cc1cc(C(C)(C)C)n2nc(C)c(-c3ccccc3)c2n1 | inactive
COc1ccccc1N(CCOc1ccccc1)S(=O)(=O)c1ccccc1 | inactive
COc1cc(S(=O)(=O)N2CCN(C(=O)C3CC3)CC2)ccc1NC(C)=O | inactive
COc1ccc(C(=O)COC(=O)CN2C(=O)C3CC=CCC3C2=O)c(OC)c1 (centres undefined) | inactive
COc1ccc(-c2nn(-c3ccccc3)cc2/C=N/Nc2ccccn2)cc1OC | inactive
Cc1ccc(C)c(S(=O)(=O)N2CCN(c3ncnc4sccc34)CC2)c1 | inactive
CC(=O)N(O)CCCCCNC(=O)CCC(=O)N(O)CCCCCNC(=O)CCC(=O)N(O)CCCCCNC(=O)CCC(=O)O | inactive
Cc1cc(C(=O)NNC(=O)c2ccccc2O)c(C)o1 | inactive
CN(C(=O)c1cccc(NC(=O)Cc2ccc([N+](=O)[O-])cc2)c1)C1CCC1 | inactive
COc1ccc(CNc2nc(NCc3ccc(OC)cc3)c3ncn(C4CCCC4)c3n2)cc1 | inactive
C#CCOCCOCCOCCNc1nc(N2CCN(C(=O)[C@H](CCCN=C(N)N)n3cc(C(N)[C@@H](C)CC)nn3)CC2)nc(N2CCN(C(=O)[C@H](CO)n3cc([C@@H](N)C(C)C)nn3)CC2)n1 (some centres undefined) | inactive
O=C(CCc1ccc(S(=O)(=O)N2CCOCC2)cc1)OCC(=O)c1ccc(Br)cc1 | inactive
COc1ccccc1N(CC(=O)Nc1ccc(C)cc1Cl)S(=O)(=O)c1cccs1 | inactive
COc1cc(C(=O)OCc2cc(=O)n3ccsc3n2)ccc1OC(C)C | inactive
Cc1nn(-c2ccccc2)c(Cl)c1C(=O)Nc1ccccc1 | inactive

SMILES | Potency
O=C(Cn1cc(C(F)(F)F)ccc1=O)Nc1ccc2c(c1)OCCO2 | inactive
Cn1c(-c2ccc(C(F)(F)F)cc2)cc2onc(-c3ccccc3)c2c1=O | 22.4 µM (active)
COc1ccc2nc3n(c(=O)c2c1)-c1cc(C)ccc1C(=O)NC3Cc1ccc(O)cc1 (centres undefined) | inactive
Cc1ccc(NC(=O)C2CCC(C(C)(C)C)CC2)cc1S(=O)(=O)N1CCOCC1 (centres undefined) | inactive
Cc1cc(C(=O)N/N=C\C(Br)=C\c2ccccc2)c(C)o1 | 31.6 µM (active)
Cc1cccc(NC(=O)c2ccc(S(=O)(=O)N(C)c3ccccc3)cc2)n1 | inactive
CCOC(=O)C1CCCN(C(=O)CSc2nnc3nc(C)cc(C)n23)C1 (centres undefined) | inactive
CC[C@]12c3[nH]c4cc(CCC(=O)N(C)C)ccc4c3CCN1C(=O)[C@@H](CC(=O)NCC13CC4CC(CC(C4)C1)C3)C[C@@H]2C(=O)N1CCN(C(=O)C2CC2)CC1 | inactive
O=C(/C=C/c1ccc2c(c1)OCCO2)c1ccc(O)cc1 | 22.4 µM (active)
Cc1ccc2c(c1)NC(=O)[C@@]1(C)[C@@H](c3ccccc3)[C@H]3COc4ccc(Cl)cc4[C@@H]3N1C2=O | inactive
CCCCNS(=O)(=O)CCNCc1ccccc1OC | inactive
CC(C)CC1NC(=O)c2cc(Cl)ccc2-n2c1nc1ccccc1c2=O (centres undefined) | inactive
CC(=NNC(=O)c1ccc2nc[nH]c2c1)c1ccc(Br)cc1 | inactive
CN1C(=O)[C@H]2[C@@H](/C=C/c3ccccc3)N3C(=O)CN(Cc4ccc(-c5ccccc5)cc4)C(=O)[C@@]3(C)[C@H]2C1=O | inactive
CCN(C(=O)CSc1nnnn1-c1ccc(OC)cc1)C1CCS(=O)(=O)C1 (centres undefined) | inactive
Cc1noc(C)c1S(=O)(=O)N(C)C[C@H]1Oc2c(NC(=O)Nc3ccc4c(c3)OCO4)cccc2C(=O)N([C@H](C)CO)C[C@@H]1C | inactive
CC[C@]1(C(=O)OC)[C@H]2C(=O)N(Cc3ccccc3)C(=O)[C@H]2[C@H]2CN=C(SCc3ccc(C#N)cc3)N21 | inactive
Cc1nn(-c2ccccc2)c(C)c1/C=C/C(=O)OC(C)C(N)=O (centres undefined) | inactive
CC(=O)Nc1ccc(NC(=S)NC(=O)/C=C/c2ccccc2)cc1 | inactive
COc1cc(OC)c(C(=O)NNC(=O)c2ccccc2-n2cccc2)cc1OC | inactive
O=C(N/N=C/c1ccc(Cl)c(Cl)c1)c1ccc2nc[nH]c2c1 | inactive

SMILES | Potency
COc1cccc(CNC(C)C(=O)Nc2ccc(S(=O)(=O)N3CCCC3)cc2)c1 (centres undefined) | inactive
COc1ccccc1C(=O)Nc1ccc(C)c(S(=O)(=O)N2CCCCC2)c1 | inactive
CN(C)C(=O)CCc1ccc2c3c([nH]c2c1)[C@]1(C)[C@@H](C(=O)N2CCCCC2)C[C@H](CC(=O)NCCC2=CCCCC2)C(=O)N1CC3 | inactive
Cc1ccc(NS(=O)(=O)c2ccc(C(C)C)cc2)cc1S(=O)(=O)N1CCOCC1 | inactive
CC(=O)c1ccc(NC(=O)CSc2nc3ccccc3c(=O)n2CCCN2CCOCC2)cc1 | inactive
O=c1c2ccccc2c(-c2ccc(F)cc2)nn1-c1ccc(C(F)(F)F)cc1 | inactive
CC(=O)Nc1ccc(C(=O)/C=C/c2ccc[nH]2)cc1 | inactive
O=C1OC[C@@H]2CCCN2C(=O)[C@H](CC(=O)N(CCO)Cc2ccccc2)C/C=C\CC[C@@H]1Cc1ccc(F)cc1 | inactive
COc1ccc(-c2noc(CCC(=O)N3CCN(c4cccc(C)c4)CC3)n2)cc1 | inactive
COc1ccc(/C=C(\C#N)c2c[nH]c3ccccc23)cc1 | 31.6 µM (active)
COc1cc2c(-c3ccc4c(c3)OCO4)c(-c3ccsc3)oc(=O)c2cc1OC | inactive
CC[C@]12c3[nH]c4ccc(OC)cc4c3CCN1C(=O)C(CC(=O)NCCN1CCOCC1)C[C@@H]2C(=O)N1CCN(C(=O)C2CC2)CC1 (some centres undefined) | inactive
CC(C)(C)OC(=O)C1=C(CO)CS[C@@H]2[C@H](NC(=O)Cc3ccccc3)C(=O)N12 | inactive
COc1ccc2[nH]cc(/C=C(/C#N)S(=O)(=O)c3ccccc3)c2c1 | inactive
Cc1cc(C(=O)N/N=C/c2ccc(N3CCOCC3)cc2)c(C)o1 | inactive
CC[C@]12c3[nH]c4ccc(Cl)cc4c3CCN1C(=O)[C@@H](CC(=O)NCCCOC)C[C@@H]2C(=O)N1CCN(C(=O)C2CC2)CC1 | inactive
CC[C@@H]1CCCCc2ccccc2[C@@H](C(=O)C[C@H](O)CC(C)=O)OC1=O | inactive
CSc1ccc(/C=N/NC(=O)c2cccc(Cl)c2)cc1 | 10 µM (active)
CC(C)n1cnc2c(NCc3ccccc3)cc(N[C@@H](CO)Cc3ccccc3)cc21 | inactive
CSc1ccc(/C=N\NC(=O)CC(=O)NC(C)C)cc1 | inactive
CCCCNC(=O)C(C)N(CCN(C)C)C(=O)CCCCCN1C(=O)NC(c2ccc(Cl)cc2)C(C(=O)OCc2ccccc2)=C1C (centres undefined) | inactive
